# Test results as given in PubChem BioAssay (NCI).
# This is part of a sample that, as a whole, favours compounds with a hit. Of some 79,000 tested, about 15% had one in any assay. Values without a mark were called inactive. Calls of active or inactive are those of the source. Cut-off read from the data, not from the text of the source: active = growth inhibition above about 70%; inactive = the rest.
# How the values were obtained:
# [1] = NCI Yeast Anticancer Drug Screen. Data for the rad50 strain (AID 155);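 note: 0% = growth of vehicle-only cultures of the same strain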; settings: S. cerevisiae rad50 strain growth inhibition, hits give high values
# In short: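 A DNA repair-deficient yeast mutant serves as the test organism; compound-induced growth inhibition is calculated against vehicle-treated cells.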
# [2] = NCI Yeast Anticancer Drug Screen. Data for the mec2-1 strain (AID 157); settings: S. cerevisiae mec2-1 strain, hits give high values
# In short: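 Compounds were applied to mec2-1 yeast cells. Their growth was then compared with that of vehicle-treated cultures to give growth inhibition.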
# [3] = NCI Yeast Anticancer Drug Screen. Data for the sgs1 mgt1 strain (AID 161);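 note: 0% = growth of cultures given vehicle only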; settings: S. cerevisiae sgs1 mgt1 strain, hits give high values
# In short: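 Yeast cells carrying a defined DNA-repair defect were exposed to test compounds. Growth inhibition was measured relative to vehicle-treated controls.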
# [4] = NCI Yeast Anticancer Drug Screen. Data for the cln2 rad14 strain (AID 165);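 note: 0% = growth equal to vehicle treated cultures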; settings: S. cerevisiae cln2 rad14 strain, hits give high values
# In short: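 Strain: cln2 rad14 yeast, altered in cell cycle control and DNA damage repair. Read-out: growth inhibition vs vehicle.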
# [5] = NCI Yeast Anticancer Drug Screen. Data for the bub3 strain (AID 167); settings: S. cerevisiae bub3 mutant strain, hits give high values
# In short: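 Inhibition values come from growth of compound-treated mutant yeast normalised to vehicle-treated controls.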
# [6] = NCI Yeast Anticancer Drug Screen. Data for the mlh1 rad18 strain (AID 175); settings: S. cerevisiae mlh1 rad18 strain growth inhibition, hits give high values
# In short: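 A repair-deficient yeast strain is exposed to test compound, and growth is scored relative to vehicle-treated controls.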
# [7] = at 5.0 µM (retest, dose inferred, filed as 0.5)
# [8] = at 50.0 µM (retest, dose inferred, filed as 5.0)
Structure (SMILES),"growth inhibition [1, 7]","growth inhibition [1, 8]",growth inhibition ([1]; at 50.0 µM),"growth inhibition [2, 7]","growth inhibition [2, 8]",growth inhibition ([2]; at 50.0 µM),"growth inhibition [3, 7]","growth inhibition [3, 8]",growth inhibition ([3]; at 50.0 µM),"growth inhibition [4, 7]","growth inhibition [4, 8]",growth inhibition ([4]; at 50.0 µM),"growth inhibition [5, 7]","growth inhibition [5, 8]",growth inhibition ([5]; at 50.0 µM),"growth inhibition [6, 7]","growth inhibition [6, 8]",growth inhibition ([6]; at 50.0 µM)
Cc1ccc2c(c1)C1(SC(C)C(=O)N1c1ccc(F)cc1)C(=O)N2 (configuration not stated),11%,98% (active),99% (active),15%,99% (active),98.8% (active),14%,98% (active),98.8% (active),11%,98% (active),97.8% (active),10%,99% (active),98.6% (active),11%,99% (active),99% (active)
Cc1ccc(NC(=O)/C(CC(=O)c2sc(Nc3ccc(Cl)c(Cl)c3)nc2C)=N\Nc2ccc([N+](=O)[O-])cc2[N+](=O)[O-])c(C)c1,1%,97% (active),97.7% (active),-4%,96% (active),98.3% (active),5%,93% (active),94.5% (active),0%,98% (active),97.1% (active),-10%,99% (active),96.8% (active),5%,96% (active),96.8% (active)
CCN1/C(=C/C(C)=C/c2sc3ccccc3[n+]2CC)Sc2ccccc21,98% (active),97% (active),92% (active),97% (active),100% (active),94% (active),98% (active),100% (active),94% (active),97% (active),99% (active),93.7% (active),98% (active),99% (active),92.8% (active),98% (active),99% (active),92% (active)
Cc1c(N)nc(C(CC(N)=O)NCC(N)C(N)=O)nc1C(=O)NC(C(=O)NC(C)C(O)C(C)C(=O)NC(C(=O)NCCc1nc(-c2nc(C(=O)NCCCNC(C)c3ccccc3)cs2)cs1)C(C)O)C(OC1OC(CO)C(O)C(O)C1OC1OC(CO)C(O)C(OC(N)=O)C1O)c1cnc[nH]1 (configuration not stated),97% (active),98% (active),92.2% (active),97% (active),99% (active),93.5% (active),95% (active),98% (active),93.5% (active),85% (active),93% (active),90.4% (active),93% (active),98% (active),93.3% (active),98% (active),99% (active),92.2% (active)
COC(=O)c1cccc2c3ccccc3c3ccccc3c12,6%,98% (active),97.1% (active),15%,98% (active),99.5% (active),8%,99% (active),99.2% (active),6%,97% (active),99.5% (active),12%,97% (active),97.8% (active),9%,99% (active),99.2% (active)
Cc1ccc(NNC2=NC(=S)NC(=O)C2)cc1,12%,97% (active),97.5% (active),8%,98% (active),96.9% (active),18%,97% (active),80.6% (active),-8%,95% (active),84.8% (active),9%,97% (active),97.8% (active),18%,97% (active),98.3% (active)
CCCCCCCCCCCCCCCC(=O)N1CC[N+](C)(CC2=CC3(Cl)C(Cl)=C(Cl)C2(Cl)C3(Cl)Cl)CC1 (configuration not stated),99% (active),99% (active),98.8% (active),99% (active),99% (active),99.2% (active),98% (active),99% (active),99.2% (active),96% (active),98% (active),98.5% (active),99% (active),99% (active),98.8% (active),99% (active),99% (active),98.7% (active)
c1ccc(N=c2sc3ccccc3sc2=Nc2ccccc2)cc1,94% (active),32%,51%,56%,50%,32.4%,71% (active),60%,21.8%,96% (active),69%,59.5%,93% (active),76% (active),31.7%,93% (active),56%,-16%
ClC(Cl)(Cl)C1OCOC(C(Cl)(Cl)Cl)O1 (configuration not stated),20%,98% (active),99.2% (active),17%,99% (active),99.2% (active),11%,99% (active),99.3% (active),24%,99% (active),99.3% (active),3%,98% (active),99.3% (active),33%,99% (active),99.3% (active)
O=C1c2ccc(O)c(O)c2C(=O)c2c(O)ccc(O)c21,84% (active),95% (active),73.2% (active),74% (active),95% (active),55.5%,92% (active),95% (active),67.6%,34%,93% (active),56%,85% (active),93% (active),72% (active),91% (active),95% (active),77.8% (active)
O=C(CNc1cccc(Cl)c1)Nn1c(-c2ccccc2)nc2ccccc2c1=O,7%,88% (active),92% (active),-1%,69%,87.7% (active),4%,59%,95.2% (active),16%,74% (active),90.6% (active),22%,87% (active),96% (active),4%,86% (active),96.7% (active)
O=C(O)c1nnsc1-c1ccc(-c2snnc2C(=O)O)cc1,2%,14%,22%,-2%,18%,23.1%,-4%,30%,-6.3%,21%,0%,39.3%,25%,6%,35.1%,7%,9%,3.3%
COc1ccc2cc(C(=O)CCCC(C)C(=O)O)ccc2c1 (configuration not stated),0%,-9%,74.6% (active),-9%,-11%,-7.85%,0%,38%,2.85%,-3%,-22%,-48%,-4%,-9%,3.55%,-12%,-4%,2.95%
COC(OC)(c1ccccc1)C(Br)Br,-21%,50%,85.8% (active),-18%,86% (active),93.2% (active),-24%,45%,89.3% (active),-7%,41%,90.4% (active),-25%,89% (active),90% (active),-12%,59%,84.8% (active)
O=C1C=CC(=O)N1c1ccc(Br)c(Cl)c1,101% (active),100% (active),68.7%,100% (active),100% (active),87.8% (active),21%,100% (active),80.3% (active),46%,100% (active),24.2%,37%,100% (active),66.6%,100% (active),100% (active),63.7%
C/C(=N\NC(=O)N/N=C(\C)c1ccccn1)c1ccccn1,0%,16%,-6.55%,-18%,-16%,16.8%,7%,24%,35.9%,-21%,1%,2.95%,2%,-13%,35.5%,14%,-6%,-5.95%
c1ccc(-c2ccc(-c3ccc(C4=NCCN4)cc3)o2)cc1,13%,91% (active),95.7% (active),16%,79% (active),95% (active),-1%,51%,96.8% (active),-21%,70% (active),89% (active),4%,86% (active),95.8% (active),3%,95% (active),97.5% (active)
CCc1cccc(CC)c1NC(=O)CS,-151%,93% (active),98% (active),-51%,94% (active),97.7% (active),-64%,90% (active),61.7%,-72%,90% (active),95.8% (active),-85%,92% (active),97.8% (active),-132%,93% (active),98% (active)
O=C/C=C/c1cc([N+](=O)[O-])ccc1Cl,-138%,77% (active),81.5% (active),-47%,79% (active),79.5% (active),-59%,83% (active),57.4%,-55%,46%,46.1%,-80%,65%,79.2% (active),-137%,86% (active),93.3% (active)
